This note sets out measurements from the supplement of paper PMC8728848.

Common to all, as to experiment: glycan array binding signal (z-score within array); higher = stronger binding
Common to all, as to conditions: glycan notation: IUPAC condensed, linker removed

Test [1] addresses Fuc(a1-2)Gal(b1-3)GalNAc(b1-3)Gal(a1-4)Gal(b1-4)Glc. An outline of the steps: (§1)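 The Consortium for Functional Glycomics database supplied 3228 glycan arrays, of which those lacking an available protein sequence were dropped. The binding signal, a within-array Z-score, was averaged across arrays of the same protein sequence and across linkers. Negative scores can be read as non-binding.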

The target of test [2] is Fuc(a1-2)Gal(b1-3)GalNAc(b1-4)[Neu5Ac(a2-3)]Gal(b1-4)Glc. An outline of the steps: as §1
The target of a further test is Fuc(a1-2)Gal(b1-3)GlcNAc. In outline:
as §1

The target of test [3] is Fuc(a1-2)Gal(b1-3)[Fuc(a1-4)]GlcNAc(b1-3)[Fuc(a1-3)[Gal(b1-4)]GlcNAc(b1-6)]Gal(b1-4)Glc. An outline of the steps: as §1
Test [4] deals with Fuc(a1-2)Gal(b1-4)GlcNAc(b1-3)GalNAc. In outline:
as §1

Test [5] concerns the target Fuc(a1-2)Gal(b1-4)[Fuc(a1-3)]GlcNAc(b1-3)GalNAc. An outline of the steps: as §1
In test [6] the target is Fuc(a1-2)[Gal(a1-3)]Gal(b1-3)GlcNAc(b1-2)Man(a1-3)[Fuc(a1-2)[Gal(a1-3)]Gal(b1-3)GlcNAc(b1-2)Man(a1-6)]Man(b1-4)GlcNAc(b1-4)[Fuc(a1-6)]GlcNAc. An outline of the steps:
as §1

Test [7] concerns the target Fuc(a1-2)[Gal(a1-3)]Gal(b1-4)Glc. An outline of the steps:
as §1

Test [8] deals with Fuc(a1-2)[GalNAc(a1-3)]Gal(b1-4)GlcNAc(b1-2)Man(a1-3)[Fuc(a1-2)[GalNAc(a1-3)]Gal(b1-4)GlcNAc(b1-2)Man(a1-6)]Man(b1-4)GlcNAc(b1-4)[Fuc(a1-6)]GlcNAc. An outline of the steps: as §1
For test [9], the target named is Fuc(a1-3)[Gal(b1-4)]GlcNAc(b1-2)Man(a1-3)[Fuc(a1-3)[Gal(b1-4)]GlcNAc(b1-2)Man(a1-6)]Man(b1-4)GlcNAc(b1-4)[Fuc(a1-6)]GlcNAc. In outline:
as §1

Another test addresses Gal(a1-2)Gal. In outline:
as §1

For test [10], the target named is Gal(a1-3)Gal(b1-4)GlcNAc(b1-3)GalNAc. In outline: as §1
Test [11] deals with Gal(a1-3)Gal(b1-4)[Fuc(a1-3)]GlcNAc. An outline of the steps: as §1
Test [12] deals with Gal(a1-4)Gal(b1-4)GlcNAc(b1-2)Man(a1-3)[Gal(a1-4)Gal(b1-4)GlcNAc(b1-2)Man(a1-6)]Man(b1-4)GlcNAc(b1-4)GlcNAc. An outline of the steps:
as §1

Test [13] addresses Gal(b1-3)GalNAc(b1-4)[Neu5Ac(a2-3)]Gal(b1-4)Glc. In outline: as §1
For test [14], the target named is Gal(b1-3)GlcNAc(b1-2)Man(a1-3)[Gal(b1-3)GlcNAc(b1-2)Man(a1-6)]Man(b1-4)GlcNAc(b1-4)GlcNAc. In outline: as §1
Test [15] addresses Gal(b1-3)GlcNAc(b1-3)Gal(b1-3)GlcNAc. An outline of the steps: as §1
In test [16] the target is Gal(b1-3)GlcNAc(b1-3)Gal(b1-4)[Fuc(a1-3)]GlcNAc(b1-6)[Gal(b1-3)GlcNAc(b1-3)]Gal(b1-4)Glc. An outline of the steps:
as §1

A further test addresses Gal(b1-4)GlcNAc(b1-2)Man. In outline:
as §1

Test [17] concerns the target Gal(b1-4)GlcNAc(b1-2)[Gal(b1-4)GlcNAc(b1-4)]Man(a1-3)[Gal(b1-4)GlcNAc(b1-2)[Gal(b1-4)GlcNAc(b1-6)]Man(a1-6)]Man(b1-4)GlcNAc(b1-4)GlcNAc. In outline: as §1
Test [18] concerns the target Gal(b1-4)GlcNAc(b1-3)Gal(b1-3)GlcNAc. An outline of the steps:
as §1

The target of test [19] is Gal(b1-4)GlcNAc(b1-3)Gal(b1-4)[Fuc(a1-3)GlcNAc(b1-6)]Gal(b1-4)Glc. An outline of the steps: as §1
The next test addresses Gal6S(b1-4)Glc. In outline: as §1
For another test, the target named is GalNAc(b1-6)GalNAc. In outline:
as §1

A further test concerns the target GlcA(b1-3)Gal. In outline: as §1
The target of test [20] is GlcNAc(a1-4)Gal(b1-3)GlcNAc. An outline of the steps:
as §1

Test [21] addresses GlcNAc(a1-4)Gal(b1-4)GlcNAc(b1-3)Gal(b1-4)Glc. In outline:
as §1

For test [22], the target named is GlcNAc(a1-4)Gal(b1-4)GlcNAc(b1-3)Gal(b1-4)GlcNAc. An outline of the steps: as §1
Test [23] deals with GlcNAc(a1-6)Gal(b1-4)GlcNAc. An outline of the steps:
as §1

The target of test [24] is GlcNAc(b1-2)Man(a1-3)[GlcNAc(b1-2)Man(a1-6)]Man(b1-4)GlcNAc(b1-4)[Fuc(a1-6)]GlcNAc. An outline of the steps: as §1
The target of test [25] is GlcNAc(b1-3)Gal(b1-4)GlcNAc(b1-6)[Gal(b1-3)]GalNAc. An outline of the steps: as §1
The target in another test is GlcNAc(b1-4)GlcNAc. An outline of the steps: as §1
Another test has as its target Kdn(a2-3)Gal(b1-3)GlcNAc. An outline of the steps: as §1
In the next test the target is Kdn(a2-3)Gal(b1-4)Glc. An outline of the steps:
as §1

For test [26], the target named is Man(a1-2)Man(a1-2)Man(a1-3)Man. In outline: as §1
In test [27] the target is Neu5Ac(a2-3)Gal(b1-3)GlcNAc(b1-2)[Neu5Ac(a2-3)Gal(b1-3)GlcNAc(b1-4)]Man(a1-6)[Neu5Ac(a2-3)Gal(b1-3)GlcNAc(b1-2)Man(a1-3)]Man(b1-4)GlcNAc(b1-4)GlcNAc. In outline:
as §1

Test [28] addresses Neu5Ac(a2-3)Gal(b1-3)GlcNAc6S. In outline: as §1
Test [29] has as its target Neu5Ac(a2-3)Gal(b1-4)GlcNAc(b1-2)Man. In outline:
as §1

Test [30] addresses Neu5Ac(a2-3)Gal(b1-4)[Fuc(a1-3)]GlcNAc(b1-6)[Neu5Ac(a2-3)Gal(b1-3)]GalNAc. An outline of the steps:
as §1

Test [31] has as its target Neu5Ac(a2-6)Gal(b1-4)GlcNAc(b1-2)Man(a1-3)[GlcNAc(b1-4)][Neu5Ac(a2-6)Gal(b1-4)GlcNAc(b1-2)Man(a1-6)]Man(b1-4)GlcNAc(b1-4)GlcNAc. An outline of the steps:
as §1

Test [32] concerns the target Neu5Ac(a2-6)Gal(b1-4)GlcNAc(b1-2)Man(a1-3)[Neu5Ac(a2-3)Gal(b1-4)GlcNAc(b1-2)Man(a1-6)]Man(b1-4)GlcNAc(b1-4)GlcNAc. An outline of the steps:
as §1

For test [33], the target named is Neu5Ac(a2-6)Gal(b1-4)GlcNAc(b1-2)Man(a1-3)[Neu5Ac(a2-6)Gal(b1-4)GlcNAc(b1-2)Man(a1-6)]Man(b1-4)GlcNAc(b1-4)[Fuc(a1-6)]GlcNAc. An outline of the steps:
as §1

Test [34] addresses Neu5Ac(a2-6)Gal(b1-4)GlcNAc(b1-2)Man(a1-6)Man(b1-4)GlcNAc(b1-4)GlcNAc. In outline: as §1
Test [35] addresses Neu5Ac(a2-6)Gal(b1-4)GlcNAc(b1-3)Gal(b1-3)GlcNAc. An outline of the steps: as §1
Test [36] addresses Neu5Ac(a2-8)Neu5Ac(a2-8)Neu5Ac. In outline:
as §1

Shown is part of a subset that was picked to be rich in the strongest signals.

B1: CD72 ectodomain (Homo sapiens), P21854 (protein)
chain: RYLQVSQQLQQTNRVLEVTNSSLRQQLRLKITQLGQSAEDLQGSRRELAQSQEALQVEQRAHQAAEGQLQACQADRQKTKETLQSEEQQRRALEQKLSNMENRLKPFFTCGSADTCCPSGWIMHQKSCFYISLTSKNWQESQKQCETLSSKLATFSEIYPQSHSYYFLNSLLPNGGSGNSYWTGLSSNKDWKLTDDTQRTRTYAQSSKCNKVHKTWSWWTLESESCRSSLPYICEMTAFRFPD
With B1, the “glycan array binding signal (z-score)” value in test [1] is -0.867; in [2] it was 0.01; with Fuc(a1-2)Gal(b1-3)GlcNAc, 1.12; in test [3] it was -0.186; in test [4] it was 1.08; in test [5], 5.72. Besides, the “glycan array binding signal (z-score)” value in test [6] was 2.7; in test [7], 0.3; in test [8] it was 0.886; in [9], 0.575; with Gal(a1-2)Gal, 0.56; in test [10], -1.69. The “glycan array binding signal (z-score)” value is 1.45 in test [11]; 0.8 in test [12]; 1.16 in test [13]; 1.6 in test [14]; -0.958 in test [15]; 2.26 in [16]. Moreover, the “glycan array binding signal (z-score)” value with Gal(b1-4)GlcNAc(b1-2)Man was 0.51; in test [17] it was -0.561; in [18], -0.795; in test [19] it was -0.359; with Gal6S(b1-4)Glc, -0.925; with GalNAc(b1-6)GalNAc it was -0.435. Also, the “glycan array binding signal (z-score)” value with GlcA(b1-3)Gal is 2.21; in test [20], -1.11; in [21], 0.006; in test [22] it was 4.25; in test [23] it was 4.24; in test [24], 2.59.

B2: Gal-9-hFc (Mus musculus), O08573-2 (protein)
chain: MALFSAQSPYINPIIPFTGPIQGGLQEGLQVTLQGTTKSFAQRFVVNFQNSFNGNDIAFHFNPRFEEGGYVVCNTKQNGQWGPEERKMQMPFQKGMPFELCFLVQRSEFKVMVNKKFFVQYQHRVPYHLVDTIAVSGCLKLSFITFQTQNFRPAHQAPMAQTTIHMVHSTPGQMFSTPGIPPVVYPTPAYTIPFYTPIPNGLYPSKSIMISGNVLPDATRFHINLRCGGDIAFHLNPRFNENAVVRNTQINNSWGQEERSLLGRMPFSRGQSFSVWIICEGHCFKVAVNGQHMCEYYHRLKNLQDINTLEVAGDIQLTHVQT
Take B2: the “glycan array binding signal (z-score)” value in [25] was -0.325; with GlcNAc(b1-4)GlcNAc it was 4.66; with Kdn(a2-3)Gal(b1-3)GlcNAc, -0.153; in the test with Kdn(a2-3)Gal(b1-4)Glc, 2.38; in [26] it was -0.431; in test [27], -0.482. The “glycan array binding signal (z-score)” value is -0.023 in test [28]; 3.47 in [29]; 0.233 in test [30]; -0.272 in test [31]; -0.448 in test [32]; -0.496 in [33]. Besides, the “glycan array binding signal (z-score)” value in test [34] is -0.192; in test [35], -0.307; in [36], 2.03.
